# Screens: PubChem BioAssay, National Center for Advancing Translational Sciences (NCATS)
# Compounds with a hit are over-represented: about 18% of the library has one in this group of screens.
# HepG2 tox-1: counter-screen for TGF-b inhibitors: cytotoxicity in HepG2 cells | Potency, µM (doses to about 46.1 µM), for inactives: top-dose activity change, negative = cytotoxicity, hits mostly cytotoxic | hit rate 0.76% among 410,000 | HepG2 CAGA-GFP viability, ATP luminescence, 18 h | AID 588856; also: potency is read from the fitted curve at half-maximal effect
#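 CellTiter-Glo luminescence gave cytotoxicity after 18 hours at 37 degrees C. The cells were HepG2 CAGA-GFP in 1% FBS DMEM, stimulated with 500 pg/mL TGF-beta after compound addition. %Activity was normalised to no-cell wells (complete cell-killing) and DMSO (no toxicity), and curves were fitted and classified.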
# TGFb inhibitor: blocks TGF-b signaling; hit rate 1.2% among 410,000; HepG2 CAGA-GFP TGF-b/SMAD3 reporter, GFP fluorescence, 18 h; TGF-beta stimulated, 500 pg/mL final; Potency, µM (series often up to 46.1 µM), for the others: at the top dose activity, negative = inhibition, usual class: inhibitors; AID 588855; also: potency is read from the fitted curve at half-maximal effect; % is scaled to controls: 0 for no effect and ±100 for the full control effect; nearly all actives have a fitted effect of over 65% in size
#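 HEPG2 CAGA-GFP reporter cells (1000/well, DMEM with 1% FBS) received compounds, then recombinant TGF-beta at 500 pg/mL final for 18 hours at 37 degrees C. Per-cell GFP summed per well was normalised to unstimulated and stimulated DMSO controls before curve fitting.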
# IL-1B inflam inh: inflammasome signaling inhibition, IL-1 beta readout; hit rate 4.7% among 360,000; activity change, % at 57.5 µM; THP-1 LPS/ATP IL-1B secretion, AlphaLISA, 16 h; stronger effect = lower value; in the data active = activity change below about -50%; inconclusive = mostly about -30% to -49%; also: % is scaled to controls: 0 for no effect and ±100 for the full control effect
#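 Secreted IL-1B measured by AlphaLISA bead assay after 16 h compound exposure of THP-1 cells; compounds (final up to 57.5 uM) added 1 h before LPS (250 ng/mL) and ATP (1.25 mM) stimulation; lower signal means less secretion.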
# TDP1 cell noCPT: qHTS for Inhibitors of human tyrosyl-DNA phosphodiesterase 1 (TDP1): qHTS in cells in absence of CPT | DT40 Tdp1-/- hTDP1 cells, no CPT, ATP luminescence, 48 h | Potency, µM (doses to about 46.2 µM), for inactives: at the top dose activity change, negative = growth inhibition, actives largely listed as inhibitors | hit rate 15% among 420,000; also: potency is read from the fitted curve at half-maximal effect; % is scaled to controls: 0 for no effect and ±100 for the full control effect; nearly all actives have a fitted effect of over 55% in size
#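 Readout: luminescence from CellTiter-Glo after 30 min in the dark at RT. Cells: DT40 Tdp1-/- with stable hTDP1, 400/well. Exposure: compounds alone, ≥48 hr, 37 °C.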
# DT40 TDP1 CPT: growth inhibition of DT40 Tdp1-/-;hTDP1 cells with camptothecin (screen for TDP1 inhibitors); chicken DT40 Tdp1-/-;hTDP1 cells + 20 nM CPT, ATP luminescence, 48 h; Potency, µM (top dose mostly 46.2 µM), for the others: at the highest dose activity change, negative = growth inhibition, hits mostly inhibitors; hit rate 12% among 420,000; also: potency is read from the fitted curve at half-maximal effect; % is scaled to controls: 0 for no effect and ±100 for the full control effect; nearly all actives have a fitted effect of over 55% in size
#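 Chicken DT40 Tdp1-/- cells complemented with human TDP1, 400 cells/well, exposed to compounds plus 20 nM camptothecin for at least 48 h at 37 C; viability read as ATP content by CellTiter-Glo luminescence.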
# TDP1 inh: inhibitors of human tyrosyl-DNA phosphodiesterase TDP1; Q9NUW8; recombinant TDP1, AlphaScreen DNA substrate cleavage; Potency, µM (top dose mostly 130 µM), inactives show top-dose activity change, negative = inhibition, most hits filed as inhibitors; hit rate 0.28% among 350,000; AID 485290; also: potency is read from the fitted curve at half-maximal effect; % is scaled to controls: 0 for no effect and ±100 for the full control effect; nearly all actives have a fitted effect of over 40% in size
# Target sequence (Q9NUW8 whole entry, looked up): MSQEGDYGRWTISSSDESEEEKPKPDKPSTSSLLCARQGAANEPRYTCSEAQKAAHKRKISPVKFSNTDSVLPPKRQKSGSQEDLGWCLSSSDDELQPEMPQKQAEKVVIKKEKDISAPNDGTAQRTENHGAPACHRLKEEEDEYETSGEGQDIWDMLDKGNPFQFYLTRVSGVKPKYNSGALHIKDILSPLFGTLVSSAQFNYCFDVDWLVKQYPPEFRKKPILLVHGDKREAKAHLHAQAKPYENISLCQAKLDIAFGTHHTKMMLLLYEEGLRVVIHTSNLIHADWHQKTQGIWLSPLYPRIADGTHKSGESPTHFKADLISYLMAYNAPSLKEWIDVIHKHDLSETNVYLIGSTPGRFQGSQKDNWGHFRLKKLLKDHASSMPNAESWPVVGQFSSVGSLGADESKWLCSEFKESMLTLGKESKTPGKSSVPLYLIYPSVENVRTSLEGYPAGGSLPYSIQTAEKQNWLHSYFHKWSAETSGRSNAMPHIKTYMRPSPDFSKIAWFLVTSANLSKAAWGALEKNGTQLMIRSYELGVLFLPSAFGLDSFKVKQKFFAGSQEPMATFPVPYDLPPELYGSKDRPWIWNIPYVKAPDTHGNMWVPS
#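 Recombinant E. coli-expressed Tdp1 (1 nM) preincubated with compound 15 min at RT, then 5'-biotin/3'-phosphotyrosine-FITC DNA substrate (15 nM) added for 5 min. AlphaScreen beads (10 ug/ml) added, 10 min RT; tyrosine-FITC cleavage read as signal loss.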
# TGFb confirm: confirmation of TGF-b signaling inhibitors in HepG2 reporter cells; shares compounds with TGFb inhibitor; HepG2 CAGA-GFP TGF-b reporter, GFP fluorescence, 18 h; cells stimulated with TGF-beta, 500 pg/mL; Potency, µM (top dose mostly 46.1 µM), inactives show at the top dose activity, negative = inhibition, most hits filed as inhibitors; hit rate 63% among 1,600; also: potency is read from the fitted curve at half-maximal effect; % is scaled to controls: 0 for no effect and ±100 for the full control effect; nearly all actives have a fitted effect of over 65% in size
# HepG2 tox-2: toxic to HepG2 cells in TGF-b counterscreen. HepG2 CAGA-GFP viability, ATP luminescence, 18 h; cells stimulated with TGF-beta, 500 pg/mL. shares compounds with TGFb inhibitor. AID 720535. hit rate 27% among 1,600. Potency, µM (titrated, usually from 46.1 µM), for inactives: top-dose activity, negative = cytotoxicity, hits mostly inhibitors; also: potency is read from the fitted curve at half-maximal effect; % is scaled to controls: 0 for no effect and ±100 for the full control effect; nearly all actives have a fitted effect of over 70% in size
# TGFb CCL64 inh: TGF-b inhibition, CCL64 orthogonal assay | hit rate 41% among 1,600 | AID 720536 | Potency, µM (doses to about 46.1 µM), inactives show at the top dose activity, negative = inhibition, usual class: inhibitors | shares compounds with TGFb inhibitor | CCL64 CAGA-GFP reporter, TGF-b stimulated, GFP fluorescence, 18 h; also: potency is read from the fitted curve at half-maximal effect; nearly all actives have a fitted effect of over 65% in size
# TGFb COP inh: TGF-b inhibition validated with COP promoter; Potency, µM (series often up to 46.1 µM), for inactives: at the top dose activity, negative = inhibition, most hits filed as inhibitors; AID 720537; hit rate 3% among 1,600; shares compounds with TGFb inhibitor; HepG2 COP-GFP TGF-b reporter, GFP fluorescence, 18 h; cells stimulated by added recombinant TGF-beta; also: potency is read from the fitted curve at half-maximal effect; nearly all actives have a fitted effect of over 70% in size
# An asterisk follows results filed as active; ? = inconclusive; . = no result shown; [ ] = another dose, or the depositor's remark. Unless noted, calls follow the shape of the dose curve; as a rule, active = well fitted curve in the direction sought with a large enough effect; inconclusive = small, poorly fitted or top-dose-only effect, or another doubt; inactive = no such curve, though single readings can be large; an effect the other way counts as inactive or inconclusive.
SMILES,HepG2 tox-1,TGFb inhibitor,IL-1B inflam inh,TDP1 cell noCPT,DT40 TDP1 CPT,TDP1 inh,TGFb confirm,HepG2 tox-2,TGFb CCL64 inh,TGFb COP inh
FC(F)(F)c1ccccc1Cc1c(-c2ccccc2)nc2ccc(Cl)cn12,-23%,16µM*,-3,?,?,.,?,-16%,-1%,7%
CCC(CC)C(=O)N1CCc2cc(OC)c(OC)cc2C1COc1ccc(C(=O)OC)cc1 (centres undefined),-23%,?,.,?,?,8%,.,.,.,.
Cc1ccc(NC(=O)c2cc(S(=O)(=O)NCCC3=CCCCC3)ccc2F)cc1,-9%,11µM*,-65*,?,?,0%,18µM*,?,26µM*,36%
COc1ccc2cc(CNc3ccccc3)c(=O)n(CC(=O)Nc3ccc(C)cc3C)c2c1,-47%,-24%,.,?,?,8%,.,.,.,.
COc1cc(-c2ccc(NC(C)=O)c(OC)c2)ccc1NC(C)=O,-5%,-6%,-3,-2%,-1%,.,.,.,.,.
COc1cc(CCC(=O)N2CCN(c3ccccc3)CC2)cc(OC)c1OC,26%,30%,4,?,-28%,6%,.,.,.,.
COc1ccccc1C(=O)N(NC(=O)Oc1ccccc1)C(C)(C)C,-13%,6%,15,2%,18%,0%,.,.,.,.
Cc1ccc(S(=O)(=O)N2CCN(C(=O)c3ccccc3Cc3ccccc3)CC2)c(C)c1,-13%,11µM*,-72*,?,?,2%[56.1 µM],16µM*,?,?,16%
COc1ccc(CN(C)CC(=O)Nc2c(C)cccc2C)c(OC)c1,-16%,3%,-10,?,?,0%,.,.,.,.
O=C(CSc1ncnc2ccccc12)Nc1ccc(N2CCOCC2)cc1,.,.,.,.,.,4%,.,.,.,.
CC(=NNC(=S)N1CCCCC1)c1ccccn1,-70%,0.63µM*,-74*,0.0082µM*,0.026µM*,.,1.3µM*,?,0.65µM*,-7%
CCOC(=O)N1CCN(C(=O)CCN2C(=O)/C(=C\c3ccc(OC)c(OC)c3)SC2=S)CC1,2%,0%,-3,-6%,-1%,.,.,.,.,.
Nc1nn(S(=O)(=O)c2ccccc2)cc1-c1ccc([N+](=O)[O-])cc1,-19%,?,14,?,?,-3%,16µM*,0%,-29%,-1%
Cc1ccccc1CN1C[C@H]2CON(C)[C@H]2C[C@H]1c1cccc(Br)c1,-20%,-4%,-18,-29%,0%,.,.,.,.,.
CC(=O)c1ccc(-c2cnc3c(NC=O)cc(-c4ccc(C(=O)N5CCOCC5)cc4)cn23)cc1,-5%,?,0,21µM*,16µM*,.,?,?,?,57%
CN(C)c1nc(N/N=C/c2ccccc2O)nc(Nc2ccc(F)cc2)n1,-24%,13µM*,87,0.58µM*,2.3µM*,11%,15µM*,?,?,-2%
NC(Cc1ccc(C(F)(F)F)cc1)c1csc(Nc2cnccn2)n1 (centres undefined),-68%,7.1µM*,?,5.8µM*,6.5µM*,.,?,?,?,62%
